Compounds with a hit are over-represented: about 14% of the library has one in this group of screens.
Giardia FBPA inh – inhibitors of Giardia lamblia fructose-1,6-bisphosphate aldolase | A8B2U2 | purified Giardia FBPA | Potency, µM (highest dose often 59.6 µM), usual class: inhibitors | actives 0.71% (n = 290,000) | AID 2451; further: nearly all actives have a fitted effect of over 55% in size
Target sequence (A8B2U2 whole entry, looked up): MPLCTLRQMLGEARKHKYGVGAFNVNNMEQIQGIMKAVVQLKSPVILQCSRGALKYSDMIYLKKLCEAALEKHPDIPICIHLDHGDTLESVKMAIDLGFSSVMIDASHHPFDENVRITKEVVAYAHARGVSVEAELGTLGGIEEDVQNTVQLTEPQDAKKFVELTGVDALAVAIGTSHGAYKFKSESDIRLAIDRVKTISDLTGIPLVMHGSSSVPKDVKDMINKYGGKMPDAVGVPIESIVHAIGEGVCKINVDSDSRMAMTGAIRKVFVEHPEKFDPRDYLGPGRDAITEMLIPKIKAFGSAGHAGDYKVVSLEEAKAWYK
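Giardia FBPA (40 nM reagent) was preincubated 10 min at RT with compound (up to 57.5 uM final), then substrate plus GAPDH/TPI/NAD/arsenate coupling system with diaphorase/resazurin was added; resorufin fluorescence (525/598 nm) was read after 20 min.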
Cycloheximide cs – counter-screen hit for Shiga toxin inhibitors, cycloheximide | max response, % | cell reporter, cycloheximide protein synthesis inhibition counterscreen | AID 2314 | actives 12% (n = 300,000); in the data active means max response mostly above about 13%, no sharp cut-off; inactive means mostly below about 14%; further: read at 38.3 µM for the half of the compounds with a filed dose
NS1 function inh – influenza NS1 inhibition. Potency, µM (series often up to 46.1 µM). actives 0.4% (n = 270,000); calls by dose curve; further: actives are rising curves; nearly all actives have a fitted effect of over 50% in size
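OD600 was taken as the measure of yeast growth restored by compound in an NS1-expressing S. cerevisiae strain. Cells had been washed out of glucose medium and diluted 1:100 into galactose -URA medium, pH 6.0.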
Shiga inhibitor – blocks Shiga toxin action in Vero cells. AID 2315. inhibition, % at 38.7 µM. actives 9.2% (n = 290,000). Vero cells, Shiga toxin protein synthesis inhibition reporter; in the data active means inhibition mostly above about 28%, no sharp cut-off; inactive means mostly below about 43%
LmPK inh – LmPK (Leishmania mexicana) enzyme inhibition. Q27686. purified LmPK, Kinase-Glo ATP luminescence, 1 h. Potency, µM (highest dose often 57.5 µM), hits mostly inhibitors. actives 0.37% (n = 290,000)
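Kinase-Glo luminescence read after 1 h RT reaction of 0.1 nM LmPK with 0.5 mM PEP and 0.1 mM ADP. Activity scaled between uninhibited and enzyme-free controls.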
Each line names hits and unclear results; the compound was inactive in the other large screens. Unless noted, the call rests on the fitted dose curve; in most records, active means well fitted curve in the direction sought with a large enough effect; inconclusive means small, poorly fitted or top-dose-only effect, or another doubt; inactive means no such curve, though single readings can be large; an effect the other way counts as inactive or inconclusive.

CCN(CC)C(=O)c1sc2nc(-c3cccs3)cc(-c3cccs3)c2c1N	none
COc1cccc(C(=O)Nc2ccc(N3CCN(Cc4ccccc4)CC3)cc2)c1	Shiga inhibitor 43
COc1ccc(-c2nc3cnc(N4CCOCC4)nc3n(C3CC3)c2=O)cc1	none (no result: Cycloheximide cs, NS1 function inh, Shiga inhibitor, LmPK inh)
O=C(CCNS(=O)(=O)c1ccc(Br)cc1)Nc1cccc(F)c1	none
CC1CCCCN1C(=O)CSc1nc2c(c(=O)n(C)c(=O)n2C)n1C (stereo not given)	none
CCC(c1nnc(SCC(=O)Nc2c(F)cccc2F)n1Cc1ccccc1)N(C)C (stereo not given)	none (no result: Giardia FBPA inh)
Cc1oc2c(c1C(=O)c1ccccc1)C(=O)C(=O)c1ccccc1-2	Giardia FBPA inh 1.1µM
Cc1cccc(NC(=S)N/N=C(\c2ccccc2)C(C)C)c1	Cycloheximide cs 25.9, Shiga inhibitor 54.8
OCc1ccccc1OCCCOc1cccc2cccnc12	Cycloheximide cs 26, Shiga inhibitor 53
Cc1nc(NC(=O)c2ccccc2)sc1-c1csc(Nc2ccc(F)cc2)n1	NS1 function inh inconclusive
Cc1cccn2cc(-c3cccc(S(=O)(=O)N4CCOCC4)c3)nc12	none (no result: Giardia FBPA inh)
Cc1cccc(Cl)c1OCCCn1ccnc1	Giardia FBPA inh inconclusive
NC(=O)c1cc(S(=O)(=O)NCc2cccs2)cs1	none
Cc1nc(N)nc(COc2ccccc2)n1	Cycloheximide cs 36.8, Shiga inhibitor 46.0
O=C(c1ccco1)N1CCN(C(=O)c2ccc(COc3ccc4c(c3)CCC4)o2)CC1	none (no result: Giardia FBPA inh)
COC(=O)[C@H](COC(C)(C)C)NC(=O)O[C@@H]1Cc2cc(Br)ccc2O[C@H]1c1cccc(OC)c1	none (no result: Cycloheximide cs, NS1 function inh, Shiga inhibitor, LmPK inh)
Cc1ccc(S(=O)(=O)N2CCCN(C(=O)c3cc4ccccc4[nH]3)CC2)cc1	Cycloheximide cs 53.8, Shiga inhibitor 80.5
CSC1=NNC(c2ccc(C(C)(C)C)cc2)=NN1	Cycloheximide cs 33, Shiga inhibitor 96
O=C(Cc1ccc(Cl)cc1)N/N=C/c1c(Cl)cccc1Cl	none
O=c1sc(Nc2ccccc2)nc2ccsc12	Cycloheximide cs 80.1, Shiga inhibitor 91.5
N#CCC(=O)Nc1ccc(C(=O)NCc2cccc(Cl)c2)cc1	none
CCCC(=O)Nc1nnc(/C=C/c2ccc(OC)cc2)s1	Cycloheximide cs 19
CNC(=O)c1ccc(-c2ccccc2)s1	Cycloheximide cs 34, Shiga inhibitor 69
Cc1ccnc(NC(c2ccccn2)c2c(C)[nH]c3ccccc23)c1 (stereo not given)	none
Cc1ccc(Cl)cc1NC(=O)[C@@H]1CCC(=O)N1C1OC(=O)c2ccccc21 (stereo not given in full)	none
CCCOc1ccc(CNC(=O)Cc2cccs2)cc1	Cycloheximide cs 46, Shiga inhibitor 108
CC(=O)c1c(C)[nH]c(C(=O)OCc2ccc([N+](=O)[O-])cc2)c1C	Cycloheximide cs 15, Shiga inhibitor 56
O=C(COC(=O)c1cccnc1Cl)c1cccc(Cl)c1	Cycloheximide cs 34, Shiga inhibitor 39
Cc1ccc2cc(/C=N/Nc3nc4ccccc4[nH]3)c(Cl)nc2c1	Cycloheximide cs 55, Shiga inhibitor 93, LmPK inh inconclusive
Cc1ccc(CN2CCN(/N=C/C=C/c3ccccc3[N+](=O)[O-])CC2)cc1	none (no result: NS1 function inh)
COc1ccc(NC(=O)O/N=C2/CCCc3ccc(OC)cc32)cc1	none
CN(C)S(=O)(=O)Oc1cccc(C(=O)Nc2ccc(Cl)c(Cl)c2)c1	Cycloheximide cs 72, Shiga inhibitor 117
O=C(CCCOc1ccccc1)Nc1ccccc1C(F)(F)F	none
COc1ccc(/C(N)=N/OC(=O)c2cccs2)cc1	Cycloheximide cs 40.7, Shiga inhibitor 57.2, LmPK inh inconclusive
CCOC(=O)CC(NC(=O)CCS(=O)(=O)c1ccc2c(c1)n(C)c(=O)c(=O)n2C)c1ccc(C)cc1 (stereo not given)	none (no result: Giardia FBPA inh)
CS(=O)Cc1cc(Sc2ccccc2)nc(-c2ccncc2)n1 (stereo not given)	none (no result: NS1 function inh)
CCOC(=O)CNC(=O)O[C@H]1C(=O)c2cc(OC)ccc2O[C@@H]1c1ccc(OC)c(Br)c1	none (no result: Cycloheximide cs, NS1 function inh, Shiga inhibitor, LmPK inh)
c1ccc(CN2OCC3Cn4c(nc5ccccc54)C32)cc1 (stereo not given)	none
CCc1ccc(NC(=O)C2CCN(C(=O)[C@@H]3Cc4ccccc4CN3)CC2)cc1	Giardia FBPA inh inconclusive, Cycloheximide cs 34, NS1 function inh inconclusive, Shiga inhibitor 60
Fc1ccc2c(Cl)c(-c3nnc(-c4cccs4)o3)sc2c1	Cycloheximide cs 35, Shiga inhibitor 78
Cc1nc(-c2ccc3c(c2)CCC(=O)N3)cs1	Cycloheximide cs 29, Shiga inhibitor 65
O=C(NCc1ccco1)c1ccc2c(=O)n(Cc3ccco3)c(SCC(=O)N3CCCC3)nc2c1	Cycloheximide cs 32.7, Shiga inhibitor 38.9
COc1cc(CNc2ncc(-c3ccc(Br)cc3)n2C)cc(OC)c1OC	Giardia FBPA inh inconclusive
O=S(=O)(Nc1cccc2cccnc12)C1CC1	none (no result: Giardia FBPA inh, NS1 function inh, LmPK inh)
COCCn1c(=O)c(-c2ccc(Cl)cc2)nc2cnc(Oc3ccc(OC)cc3)nc21	none (no result: Cycloheximide cs, NS1 function inh, Shiga inhibitor, LmPK inh)
CCn1cc(S(=O)(=O)NC(C)c2cc(OC)ccc2OC)cn1 (stereo not given)	none (no result: Giardia FBPA inh)
CCCOc1ccc(/C=N/NC(=O)c2ccc3c(c2)OCO3)c(OCCC)c1	none
CC1CCCCN1C(=O)c1ccc(CS(=O)(=O)Cc2ccccc2)cc1 (stereo not given)	none
CC1CCc2nc(NC(=O)CN3CCOCC3)sc2C1 (stereo not given)	Cycloheximide cs 38.4, Shiga inhibitor 67.8
Cc1cc(OCc2cc(C(=O)NC(C)c3c(C)nn(C)c3C)no2)cc(C)c1Cl (stereo not given)	Cycloheximide cs 41, Shiga inhibitor 111 (no result: Giardia FBPA inh)
c1ccc(CSc2ccc(-c3ccccn3)nn2)nc1	Giardia FBPA inh inconclusive, Cycloheximide cs 48, Shiga inhibitor 98 (no result: NS1 function inh)
OCCN1CN=C(Nc2nc3ccccc3o2)NC1	NS1 function inh inconclusive
CN(C)C(=O)Nc1ccc(Oc2ccc(Cl)cc2)cc1	Cycloheximide cs 20 (no result: NS1 function inh, LmPK inh)
O=C(c1cnccn1)N1CCc2c([nH]c3ccccc23)C1c1cccc(Cl)c1 (stereo not given)	Cycloheximide cs 12, Shiga inhibitor 27
O=C(c1cc2ccccc2oc1=O)N(Cc1cccs1)Cc1ccccc1Cl	Cycloheximide cs 44.6, Shiga inhibitor 60.4
Cc1ccc(O)c(NC(=O)c2cc(-c3cccs3)on2)c1	Cycloheximide cs 21, Shiga inhibitor 79
COc1cc(O)c(C(=O)/C=C\c2ccc3c(c2)OCO3)c(OC)c1	none (no result: Cycloheximide cs, NS1 function inh, Shiga inhibitor, LmPK inh)
O=C(Nc1ccccc1N1CCOCC1)c1cccc(F)c1	none (no result: NS1 function inh)
COc1ccc(O)c(/C=N/Nc2nc(Nc3ccccc3)nc(-n3nc(C)cc3C)n2)c1	none
O=C(Nc1ccc2c(c1)OCO2)N1CCN(c2ncccn2)CC1	Cycloheximide cs 35.1, Shiga inhibitor 83.5
Cc1ccc2oc(-c3cccc(NC(=O)Cc4cccs4)c3)nc2c1	none
CN(/N=C/c1ccncc1)c1cnc2ccccc2n1	Cycloheximide cs 47.9, Shiga inhibitor 75.3 (no result: NS1 function inh)

Screening data deposited in PubChem by National Center for Advancing Translational Sciences (NCATS).
